Only some compounds are listed: those with a hit (about 6.7% of all), similar ones and a draw of the others.
C diff growth: inhibitors of Clostridium difficile growth; Clostridium difficile clinical isolate growth, OD600, 24 h; stronger effect = lower value; growth activity, negative = inhibition, % at 16 µg/mL (by protocol); 86,000 tested, 0.25% active;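 active = mean growth activity at or below -80% and every replicate also at or below -80%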;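 also: 0% = DMSO wells and -100% = levofloxacin 16 µg/mL wells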
Pf Dd2 inh: P. falciparum Dd2 growth inhibition. SYBR Green, 72 h; stronger effect = lower value. activity change, % at 10 µM. 94,000 tested, 2.3% active; in the data active = activity change below about -80%
T cruzi growth: blocks T. cruzi growth in NIH3T3 culture | T. cruzi beta-gal in NIH3T3, GalScreen luminescence, 90 h | inhibition, % at 8.34 µM | 77,000 tested, 5.9% active | AID 624255;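 active = mean inhibition above about 93%, with at least 55% of replicates each passing it, limit read from the data, passing the limit was not always enough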
The depositor's hits bear a star; · = no result given; ! = not confirmed by another sample.

SMILES	C diff growth	Pf Dd2 inh	T cruzi growth
COc1cccc(CNC(=O)C[C@H]2C=C[C@H](NC(=O)C3CCOCC3)[C@H](CO)O2)c1	7.0	1.1	17.0
C[C@H](CO)N1C[C@H](C)[C@H](CN(C)Cc2ccc(C(F)(F)F)cc2)OCCCC[C@H](C)Oc2ccc(NC(=O)CCCN(C)C)cc2C1=O	11.8	-86.2*	76.0
C[C@@H]1CN([C@@H](C)CO)C(=O)c2cc(NC(=O)c3ccccc3)ccc2O[C@@H](C)CCCCO[C@@H]1CN(C)S(=O)(=O)c1ccc(Cl)cc1	13.8	-86.4*	82.3
OC[C@@H]1[C@H](c2ccc(C3=CCCC3)cc2)[C@@H](CNC2CCCC2)N1CC1CC1	41.6	-90.7*	·
Cc1ccc(S(=O)(=O)N(C)C[C@H]2OCCCC[C@H](C)Oc3ccc(NS(=O)(=O)c4ccc(F)cc4)cc3C(=O)N([C@@H](C)CO)C[C@H]2C)cc1	2.5	-82.1*	115.2*
C[C@@H]1CN([C@H](C)CO)C(=O)c2cc(NC(=O)Cn3cnnn3)ccc2O[C@@H]1CN(C)S(=O)(=O)c1ccccc1	-3.8	20.4	14.0
O=C(Nc1ccccc1)N1CCCCN2[C@H](CO)[C@H](c3ccc(C#Cc4ccccc4)cc3)[C@@H]2C1	-23.9	-77.5	60.2
CN1CCN(C(=O)C[C@@H]2CC[C@H]3[C@@H](COC[C@@H](O)CN3C(=O)Cc3ccccc3)O2)CC1	6.8	13.6	-15.2
CNC[C@H]1OCCCC[C@@H](C)Oc2ccc(NC(=O)Nc3ccc(F)cc3)cc2C(=O)N([C@H](C)CO)C[C@@H]1C	2.7	17.6	13.7
O=C(C[C@H]1CC[C@@H]2[C@H](COC[C@H](O)CN2CCC(F)(F)F)O1)NCC1CCCCC1	1.1	-11.4	78.1
O=S(=O)(c1ccccc1F)N1C[C@@H]2N[C@H](C1)C2c1ccc(/C=C/c2ccccc2)cc1 (stereo partly specified)	9.7	-78.2	·
CCCNC(=O)Nc1ccc2c(c1)C(=O)N(C)[C@H]1CC[C@H](CC(=O)Nc3ccccc3F)O[C@@H]1CO2	7.4	-11.7	-26.6
CO[C@H]1CC[C@H]2CCOc3ccc(C#N)cc3C(=O)N(C)[C@@H](C)C(=O)N(C)C[C@H]1O2	-3.0	·	-1.7
O=S(=O)(c1ccc(F)cc1)N1C[C@@H]2N[C@H](C1)C2c1ccc(-c2ccc(F)cc2)cc1 (stereo partly specified)	9.5	-88.5*!	·
CN(C)c1ccc2c(c1)[C@H]1C[C@H](CC(=O)NCc3ccc4c(c3)OCO4)O[C@H](CO)[C@H]1O2	·	-65.9	84.5
COc1ccc(NC(=O)Nc2ccc3c(c2)C(=O)N([C@@H](C)CO)C[C@H](C)[C@@H](CN(C)Cc2ccccc2)OCCCC[C@@H](C)O3)cc1	9.1	-74.7	69.2
CCCC#Cc1cnc2c(c1)C(=O)N([C@@H](C)CO)C[C@H](C)[C@H](CN(C)C(=O)Nc1cccc(F)c1)O2	1.3	-88.1*	·
Cc1ccccc1S(=O)(=O)N1[C@H](CO)[C@@H](c2ccc(C#CC3CC3)cc2)[C@@H]1C#N	4.7	-86.9*	88.6
CCC(=O)N1CC2(C1)[C@H](c1ccc(-c3ccc(F)cc3)cc1)[C@H](CO)N2S(C)(=O)=O	-2.1	-38.3	·
C[C@H]1CN([C@@H](C)CO)S(=O)(=O)c2ccc(C#CC3CCCCC3)cc2O[C@@H]1CN(C)Cc1cccnc1	·	-62.5	80.8
COc1ccccc1-c1ccc([C@@H]2[C@@H]3CN(S(=O)(=O)c4ccc(-c5ccccc5)cc4)C[C@H]2N3)cc1	5.7	-89.2*	·
Cc1ccc(-c2ccc(C3[C@@H]4CN(S(=O)(=O)c5ccc(C)cc5)C[C@H]3N4)cc2)cc1 (stereo partly specified)	-96.9*	-21.1	·
COc1ccc(S(=O)(=O)N(C)C[C@H]2OCCCC[C@@H](C)Oc3ccc(NC(=O)Nc4cccc5ccccc45)cc3C(=O)N([C@H](C)CO)C[C@H]2C)cc1	4.0	-82.2*	87.9
COc1cc(CN2CC3(CCN(C(=O)Nc4c(C)noc4C)CC3)c3c([nH]c4cc(OC)ccc34)[C@@H]2CO)cc(OC)c1	2.9	-29.6	·
CN(C)C(=O)c1ccc(-c2ccccc2[C@@H]2[C@@H](C#N)N(C(=O)C3CCC3)[C@H]2CO)cc1	-11.0	-13.7	·
CC(C)C#Cc1ccc2c(c1)O[C@H](CN(C)C(=O)c1ccccc1)[C@H](C)CN([C@H](C)CO)S2(=O)=O	1.7	-51.0	87.6
C[C@@H]1CCCCO[C@H](CN(C)C(=O)C2CCCCC2)[C@H](C)CN([C@@H](C)CO)C(=O)c2cc(NC(=O)Nc3ccccc3)ccc2O1	1.7	-52.8	66.6
